Giardia FBPA inh: blocks Giardia fructose-bisphosphate aldolase activity; A8B2U2; purified Giardia FBPA; Potency, µM (top dose mostly 59.6 µM), actives largely listed as inhibitors; 290,000 tested, 0.71% active; also: nearly all actives have a fitted effect of over 55% in size
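Giardia FBPA (40 nM reagent) was preincubated 10 min at RT with compound (up to 57.5 uM final), then substrate plus GAPDH/TPI/NAD/arsenate coupling system with diaphorase/resazurin was added; resorufin fluorescence (525/598 nm) was read after 20 min.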
LmPK inh: LmPK (Leishmania mexicana) enzyme inhibition; purified LmPK, Kinase-Glo ATP luminescence, 1 h; Potency, µM (doses to about 57.5 µM), most hits filed as inhibitors; 290,000 tested, 0.37% active; AID 1721
Target sequence (Q27686 whole entry, looked up): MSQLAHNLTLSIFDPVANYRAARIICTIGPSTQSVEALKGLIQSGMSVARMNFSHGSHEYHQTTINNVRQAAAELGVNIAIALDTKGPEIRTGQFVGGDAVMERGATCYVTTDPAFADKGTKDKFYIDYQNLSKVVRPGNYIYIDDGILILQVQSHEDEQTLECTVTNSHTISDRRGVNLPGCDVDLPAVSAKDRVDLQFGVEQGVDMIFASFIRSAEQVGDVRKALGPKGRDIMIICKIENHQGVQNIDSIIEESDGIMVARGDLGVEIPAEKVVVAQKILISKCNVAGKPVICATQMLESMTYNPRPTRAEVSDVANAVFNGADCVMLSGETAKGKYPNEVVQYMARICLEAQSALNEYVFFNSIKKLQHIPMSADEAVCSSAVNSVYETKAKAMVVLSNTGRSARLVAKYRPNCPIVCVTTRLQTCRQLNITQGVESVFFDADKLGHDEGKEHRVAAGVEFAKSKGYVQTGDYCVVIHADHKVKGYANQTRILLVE
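Purified LmPK (0.1 nM) converted ADP (0.1 mM) to ATP with PEP (0.5 mM) in imidazole buffer pH 7.2 with KCl and MgCl2, 1 h at room temperature. ATP was read by Kinase-Glo luminescence; data normalized to uninhibited and no-enzyme controls.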
Shiga inhibitor: Shiga toxin inhibition; Vero cells, Shiga toxin protein synthesis inhibition reporter; inhibition, % at 38.7 µM; 290,000 tested, 9.2% active; AID 2315; in the data active = inhibition mostly above about 28%, no sharp cut-off; inactive = mostly below about 43%
TbPYK inhibitor: T. brucei pyruvate kinase inhibition; 410,000 tested, 0.12% active; AID 624173; Q57TT1; Potency, µM (doses to about 76.8 µM), actives largely listed as inhibitors; TbPYK enzyme, Kinase-Glo Plus ATP luminescence, 45 min; also: nearly all actives have a fitted effect of over 50% in size
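Luminescent Kinase-Glo Plus end-point after 45 min room-temperature reaction of T. brucei pyruvate kinase started with 130 uM ADP (final). Buffer TEA 50 mM pH 7.2 with KCl, MgCl2, BSA, Tween-20; titration-based qHTS with fitted concentration-effect curves.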
CHX counter: counter-screen hit for Shiga toxin inhibitors, cycloheximide; 300,000 tested, 12% active; cell reporter, cycloheximide protein synthesis inhibition counterscreen; max response, %; in the data active = max response mostly above about 13%, no sharp cut-off; inactive = mostly below about 14%; also: read at 38.3 µM for the half of the compounds with a filed dose
Sm TGR block: inhibitors of Schistosoma mansoni thioredoxin glutathione reductase. AID 485364. 360,000 tested, 3% active. Potency, µM (titrated, usually from 114 µM), actives largely listed as inhibitors. purified TGR, DTNB reduction, TNB absorbance 405 nm; also: nearly all actives have a fitted effect of over 60% in size
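Kinetic colorimetric format: TGR-catalysed, NADPH-driven DTNB reduction monitored via TNB absorbance. Enzyme dispensed at 20 nM; compound exposure 15 min at room temperature before reaction start.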
Each line names hits and unclear results; the compound was inactive in the other large screens. Only a selection was taken, and hits are over-represented in it overall. Unless noted, calls follow the shape of the dose curve; as a rule, active = well fitted curve in the direction sought with a large enough effect; inconclusive = small, poorly fitted or top-dose-only effect, or another doubt; inactive = no such curve, though single readings can be large; an effect the other way counts as inactive or inconclusive.

Cc1ccccc1-c1cnn(-c2cccc([N+](=O)[O-])c2)c1N	CHX counter 26
CCOC(=O)c1c(C)oc2nc(C)nc(NCc3ccccc3OC)c12	none (no result: Giardia FBPA inh, LmPK inh, Shiga inhibitor, CHX counter)
CCOc1ccc(CC(=O)NNC(=O)/C=C/C(=O)O)cc1	Sm TGR block 18µM
CCC(=O)Nc1nnc2n1CCS2	none (no result: Giardia FBPA inh, LmPK inh, Shiga inhibitor, CHX counter)
O=C(CSCC(=O)Nc1cccc2ccccc12)Nc1cccc2ccccc12	none
CN(C)S(=O)(=O)c1ccc(/C(O)=C2/C(=O)C(=O)N(Cc3cccnc3)C2c2cccs2)cc1 (configuration not stated)	Sm TGR block 25µM
c1ccc2sc(NN=C3CCCCCC3)nc2c1	CHX counter 33 (no result: Sm TGR block)
COc1ccc2[nH]c(C(=O)O)c(CCN3C(=O)c4ccc(C(=O)O)cc4C3=O)c2c1	CHX counter 17
CN(C)c1ccc(Nc2nc(N)c3ccccc3n2)cc1	Giardia FBPA inh inconclusive, LmPK inh inconclusive, TbPYK inhibitor inconclusive, Sm TGR block inconclusive (no result: Shiga inhibitor)
Cc1cccc(N2CCN(c3cccc(C)c3)C2c2cccnc2)c1	Shiga inhibitor 71, CHX counter 34
Clc1ccc(-c2nc(-c3cnccn3)no2)cc1	LmPK inh 7.9µM, Shiga inhibitor 59, CHX counter 30
CN(Cc1c(F)cccc1Cl)C(=O)c1cc2ccccc2o1	CHX counter 37
COc1ccc2cc3cc(C(=O)NC(C)C)oc3nc2c1	Shiga inhibitor 75, CHX counter 48
S=c1[nH]nc(CSc2nc3ccccc3s2)n1C1CCCCC1	LmPK inh 11µM, TbPYK inhibitor inconclusive
CN(CC(=O)Nc1ccccc1)CC(=O)Nc1ccccc1Cl	Shiga inhibitor 30.6, CHX counter 18.8
O=c1[nH]c(=S)n(-c2ccc(Br)cc2)c(O)c1C=Nc1ccc(N2CCOCC2)cc1	CHX counter 16
COc1ccccc1N1C(=O)[C@@H]2[C@H](C1=O)[C@H](C(=O)c1ccc(OC(C)=O)cc1)N1N=CC=C[C@@H]21	Giardia FBPA inh inconclusive, Sm TGR block 15.8µM
COCCNC(=O)C1(C)CCN(C(=O)COc2ccc(Cl)cc2Cl)C1 (configuration not stated)	none (no result: Giardia FBPA inh, LmPK inh, Shiga inhibitor, CHX counter, Sm TGR block)
c1ccc(-c2noc(-c3ccc4ccccc4c3)n2)cc1	Shiga inhibitor 105, CHX counter 55
COc1ccccc1C(C)NC(=O)c1ccc(S(=O)(=O)NCc2ccco2)cc1 (configuration not stated)	none (no result: Giardia FBPA inh, LmPK inh, Shiga inhibitor, CHX counter, Sm TGR block)
Cc1ccc2nc(-c3ccc(NC(=S)NCC(C)(C)CN(C)C)cc3)sc2c1	none (no result: Giardia FBPA inh, LmPK inh, Shiga inhibitor, CHX counter, Sm TGR block)
CCCN1CCC[C@@H]2Cc3n[nH]cc3C[C@H]21	none (no result: LmPK inh, Shiga inhibitor, TbPYK inhibitor, CHX counter, Sm TGR block)
CCOC(=O)c1csc(N)n1	Shiga inhibitor 80.3, CHX counter 33.9
CC(=O)Nc1ccc(NC(=O)/C=C/c2cccc(C(F)(F)F)c2)cc1	none
Cc1nc(SCC(=O)Nc2ccc3c(c2)OCO3)c(C#N)c2c1CCCC2	none
CC(c1ccco1)N(C(=O)c1ccc(Cl)s1)c1ccccn1 (configuration not stated)	Shiga inhibitor 42.8, CHX counter 18.6
COc1cccc(NC(=O)C(C)C)c1	none (no result: Giardia FBPA inh, LmPK inh, Shiga inhibitor, CHX counter)
CC(=O)c1c(C)[nH]c(C(=O)Nc2ccccc2Cl)c1C	Shiga inhibitor 46
CCCOC(=O)c1ccc(NC(=O)/C=C/c2cccs2)cc1	Shiga inhibitor 73, CHX counter 33
CCC(C)[C@@H](C(=O)Nc1ccc2c(c1)OCO2)N1Cc2ccccc2C1=O (some centres not stated)	none
COc1cccc(CNC(=O)c2c(C)oc3ncnc(N4CCOCC4)c23)c1	none (no result: Giardia FBPA inh, LmPK inh, Shiga inhibitor, CHX counter)
O=[N+]([O-])c1cccc(-c2nnc(-c3ccc4c(c3)OCO4)o2)c1	Shiga inhibitor 111, CHX counter 65
CC(C(=O)Nc1ccc2c(c1)OCCO2)N1Cc2ccccc2C1=O (configuration not stated)	CHX counter 21 (no result: Giardia FBPA inh)
O=C(Nc1nc(-c2cccnc2)cs1)c1cccc([N+](=O)[O-])c1	none
COc1ccc(OC)c(NC(=O)CC2SC(=Nc3ccc(F)cc3)N(CCC3=CCCCC3)C2=O)c1 (configuration not stated)	CHX counter 13
CCOC(=O)Nc1cccc(Nc2ccccc2)c1	none
CC(C)Cn1c(=O)c2sccc2n2c(CCCC(=O)NCCc3ccccc3)nnc12	none (no result: Giardia FBPA inh, LmPK inh, Shiga inhibitor, CHX counter)
CCc1ccc(OC(=O)c2ccn(CC)n2)cc1	Shiga inhibitor 150.5, CHX counter 39.8
CCOc1ccc(Br)cc1S(=O)(=O)NCC(c1ccc(OC)cc1)N1CCOCC1 (configuration not stated)	none (no result: Giardia FBPA inh, LmPK inh, Shiga inhibitor, CHX counter, Sm TGR block)
O=C(Nc1ccc(F)c(Cl)c1)C1Cc2c(-c3ccco3)ccnc2O1 (configuration not stated)	none (no result: Giardia FBPA inh, LmPK inh, Shiga inhibitor, CHX counter, Sm TGR block)
Cc1ccc(C(=O)NCc2ccco2)cc1S(=O)(=O)N1CCOCC1	none
Cc1sc2nc(CN3CCCC3)nc(NCc3ccncc3)c2c1C	Sm TGR block 40µM
O=C(NCc1cccnc1)c1cccc(S(=O)(=O)N2CCCCC2)c1	none
Cc1ccc2cc3c(=O)n(C)cc(C=O)c3nc2c1	none (no result: Giardia FBPA inh, LmPK inh, Shiga inhibitor, CHX counter, Sm TGR block)
COc1ccc(CC(=O)Nc2ccc(-c3nnc(-c4ccccc4)o3)cc2)cc1OC	CHX counter 15
Cc1cc(C(=O)N2CCCC(C)(C(=O)NS(=O)(=O)C3CC3)C2)nn1C(C)(C)C (configuration not stated)	none (no result: Giardia FBPA inh, LmPK inh, Shiga inhibitor, CHX counter, Sm TGR block)
CN(C)C(=O)COc1ncnc2sc(-c3ccccc3)cc12	Shiga inhibitor 72, CHX counter 28
CCC(C)c1ccc(OCC(=O)Nc2cccc(-c3nc4ncccc4o3)c2)cc1 (configuration not stated)	none (no result: Giardia FBPA inh, LmPK inh, Shiga inhibitor, CHX counter)
O=C1CSC(=S)N1/N=C/c1cccc(C(F)(F)F)c1	none
CCc1cc(-c2oncc2-c2ccc(OC)cc2)c(O)cc1OC	none (no result: LmPK inh, TbPYK inhibitor, Sm TGR block)
C=C(C)C1CC=C(C)/C(=N/NC(=O)COc2cccc(C)c2)C1 (configuration not stated)	Shiga inhibitor 41
CCOc1ccccc1NC(=O)CSc1nnc(N)s1	none (no result: Giardia FBPA inh, LmPK inh, Shiga inhibitor, CHX counter)
COc1ccc(/C=C/C(=O)Nc2ccccc2C(=O)O)cc1	LmPK inh inconclusive
Cc1ccc(C)c(NC(=O)C2C3C=CC(O3)C2C(=O)O)c1 (configuration not stated)	Sm TGR block 45µM
N#CCCN1CCN(C(=S)c2ccc(-c3ccc(Cl)cc3)o2)CC1	Shiga inhibitor 90.6, CHX counter 27.9
Cc1ccc(NC(=O)c2ccc(OC(=O)C(C)Oc3ccc(Cl)cc3C)cc2)cc1 (configuration not stated)	Shiga inhibitor 60.8, CHX counter 43.2
COC(=O)c1cc(CSc2nnc(NC3CCCCC3)s2)oc1C	Sm TGR block 45µM
O=C(NCCSc1ccccc1)c1ccc(CN2CCOCC2)cc1	Shiga inhibitor 62, CHX counter 36
COc1ccc(S(=O)(=O)NCc2ccco2)cc1NC(=O)c1ccccc1	Shiga inhibitor 64.9, CHX counter 47.0, Sm TGR block inconclusive
CCc1cccc(NC(=O)c2ccc3c(=O)n4nc(Nc5ccccc5OC)sc4nc3c2)c1	none (no result: Giardia FBPA inh, LmPK inh, Shiga inhibitor, CHX counter)
NNC(=O)c1ccc(Cn2cc(Cl)cn2)o1	CHX counter 18
O=c1c2ccccc2sn1-c1ccccc1	Giardia FBPA inh inconclusive, LmPK inh inconclusive, TbPYK inhibitor inconclusive, CHX counter 24.4
Clc1ccc(OCCSc2ncccn2)c(Br)c1	Shiga inhibitor 118, CHX counter 41 (no result: Sm TGR block)
